This is a sample that favours compounds with a hit; in the whole collection about 1.7% have one here.
GLP1R ag: activates the human GLP-1 receptor; AID 624172; HEK293 GLP-1R CRE-luciferase, luminescence, 4-6 h; cells express a hypersensitive GLP-1R form; actives 0.007% (n = 380,000); P43220; Potency, µM (top dose mostly 45.6 µM), inactives show at the top dose activation, actives largely listed as activators; further: % of control where 0% means no effect
Target sequence (P43220 whole entry, looked up): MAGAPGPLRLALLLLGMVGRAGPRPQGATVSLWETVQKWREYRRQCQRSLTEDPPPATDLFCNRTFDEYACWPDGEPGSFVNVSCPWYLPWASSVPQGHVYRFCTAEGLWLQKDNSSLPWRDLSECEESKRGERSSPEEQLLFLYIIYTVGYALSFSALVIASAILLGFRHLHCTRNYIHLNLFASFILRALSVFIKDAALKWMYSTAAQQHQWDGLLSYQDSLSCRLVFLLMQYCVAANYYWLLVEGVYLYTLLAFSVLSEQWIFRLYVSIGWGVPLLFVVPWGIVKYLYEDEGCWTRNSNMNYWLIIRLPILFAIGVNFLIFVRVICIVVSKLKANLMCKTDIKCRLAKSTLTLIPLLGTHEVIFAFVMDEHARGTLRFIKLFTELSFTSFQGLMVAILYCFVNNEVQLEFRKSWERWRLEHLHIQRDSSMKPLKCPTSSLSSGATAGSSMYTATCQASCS
RGS4 inhibitor: blocks human RGS4-accelerated GTP hydrolysis | P49798 | Transcreener GDP fluorescence polarization, RGS4-accelerated GTP hydrolysis | Potency, µM (highest dose often 114 µM), without a hit: top-dose activity change, negative = inhibition, actives largely listed as inhibitors | actives 0.039% (n = 390,000) | AID 504845; further: on the % scale 0 is the no-effect control and ±100 the full control effect; nearly all actives have a fitted effect of over 75% in size
Target sequence (P49798 whole entry, looked up): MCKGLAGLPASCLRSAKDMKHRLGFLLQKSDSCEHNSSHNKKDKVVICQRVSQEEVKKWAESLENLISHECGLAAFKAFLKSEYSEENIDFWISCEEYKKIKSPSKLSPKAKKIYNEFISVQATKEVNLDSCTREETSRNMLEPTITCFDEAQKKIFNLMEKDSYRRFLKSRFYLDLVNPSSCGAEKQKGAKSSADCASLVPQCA
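MLSMR compounds (23 nl, pin-transferred) preincubated 10 min at room temperature with a 500nM (2x) first reagent, then RGS4 at 900nM (2x) plus Transcreener GDP mix added; fluorescence polarization (620/688 nm) read before and after 90 min at 30 °C.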
GLP1R inv ag: acts as inverse agonist at human GLP-1 receptor. HEK293 GLP-1R CRE-luciferase, luminescence, 24 h; GLP-1R form is constitutively active. Potency, µM (titrated, usually from 38.3 µM), inactives show at the highest dose activity change, negative = inhibition, hits mostly inhibitors. actives 1.6% (n = 410,000). AID 624417; further: on the % scale 0 is the no-effect control and ±100 the full control effect; nearly all actives have a fitted effect of over 55% in size
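Seeding at 200 cells/uL, 12 h culture, 24 hr compound treatment, then luciferase reagent and a luminescence read; cells are HEK293 stably expressing a constitutively active GLP-1R plus cAMP-responsive luciferase.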
PTHR1 ag: activates the human parathyroid hormone receptor PTHR1; Q03431; AID 743266; HEK293 GP2 PTHR1 cells, GloSensor cAMP luminescence, 1 h; actives 0.075% (n = 410,000); Potency, µM (top dose mostly 115 µM), inactives show at the top dose activation, actives largely listed as activators; further: nearly all actives have a fitted effect of over 55% in size
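HEK-293-derived GP2 cells expressing PTHR1 and a GloSensor cAMP reporter, 3,000/well, plated overnight, given luciferin plus IBMX (each 0.5 mM as added) for 1 h at 37 °C, then compound for 1 h at 37 °C. Luminescence was read after 15 min at room temperature.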
HEK293 tox: cytotoxic in the GLP-1 receptor inverse agonist counter-screen; HEK293 cAMP-luciferase reporter cells, luminescence, 24 h; actives 0.13% (n = 410,000); Potency, µM (top dose mostly 38.3 µM), without a hit: at the highest dose activity change, negative = inhibition, hits mostly inhibitors;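 further: loss of luciferase light is scored as toxicity; on the % scale 0 is the no-effect control and ±100 the full control effect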
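1536-well qHTS counterscreen of the MLSMR; 200 cells/uL, 12 h pre-incubation, 23 nL cpd, 24 h at 37 deg C 5% CO2, luciferase detection reagent, 12 min RT, luminescence. Inhibition = undesired.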
* hit, by the source's call; i = inactive; ? = inconclusive; . = not tested or not shown; [ ] = another dose, or the depositor's remark. The call rests on the fitted dose curve; in most records, active means well fitted curve in the direction sought with a large enough effect; inconclusive means small, poorly fitted or top-dose-only effect, or another doubt; inactive means no such curve, though single readings can be large; an effect the other way counts as inactive or inconclusive. Potency means the concentration at half of the fitted maximal effect.

SMILES	GLP1R ag	RGS4 inhibitor	GLP1R inv ag	PTHR1 ag	HEK293 tox
O=C(NCC(c1ccco1)N1CCN(c2ccc(F)cc2)CC1)OCc1ccccc1 (stereo not given)	-1%	-17%	3.5µM*	-77%	14%
CCCCOc1ccc(-c2cc3c(=O)n(CC(=O)Nc4ccc(Cl)cc4Cl)ccn3n2)cc1	0%	14%	2%	-17%	5%
O=C(Nc1cccc(NC(=O)c2cc([N+](=O)[O-])ccc2Cl)n1)c1cc([N+](=O)[O-])ccc1Cl	18%	12%	4µM*	-20%	?
CCN(CC)CCC#CC(O)(c1ccccc1)c1ccccc1	-2%	11%	?	i	-12%
O=C(N/N=C/c1ccccn1)c1cc(-c2ccccc2)nc2ccccc12	-5%	1%	?	-58%	5µM*
COc1ccc(CNC(=O)CCc2c(C)c3cc4c(C)c(C)oc4cc3oc2=O)cc1	.	2%	-29%	-26%	0%
CCOc1ccc(N(CC)C(=O)CCc2nc(-c3ccccc3F)no2)cc1	.	4%	?	-13%	-8%
CC1=Nc2cc(C(=O)NC3CCCC3)ccc2Sc2ccc(C)cc21	-2%	17%	5µM*	i	?
O=C(Nc1cccc([N+](=O)[O-])c1)NC1CCCCCCC1	4%	-4%	10µM*	-26%	-6%
CCCCn1cnc2c(SCc3ccccc3Cl)nc(N)nc21	34%	7%	10µM*	i	-11%
COC(=O)c1ccccc1NC(=O)Cn1c(=O)n(CCC(=O)NCc2ccc3c(c2)OCO3)c(=O)c2ccccc21	-1%	9%	10%	i	5%
N#Cc1cc2c(=O)n3ccccc3nc2n(-c2nnc(SCc3ccc(F)cc3)s2)c1=O	.	-20%	-21%	i	4%
Cc1ccc(-c2nc(SCC(=O)Nc3cc(S(=O)(=O)N4CCCCC4)ccc3Cl)n[nH]2)cc1	14%	-20%	10µM*	-33%	?
Cc1cc(C)nc(N/N=C/c2sccc2C)n1	6%	?	-2%	i	-4%
COCCCNCCCOc1ccc(Cl)cc1C(C)(C)C	-3%	-13%	5.6µM*	i	?
O=C(Nc1ccccc1C(F)(F)F)c1ccc(CN2CCC(Cc3ccccc3)CC2)cc1	-2%	-15%	8.9µM*	-10%[57.5 µM]	?
Cc1cccc(NC(=O)C23CCC(C)(C2Br)C3(C)C)c1 (stereo not given)	2%	4%	3.5µM*	i	9%
CCN1CCN(c2cc(C)c3cc(NC(=O)c4ccc5c(c4)OCO5)ccc3n2)CC1	-1%	-1%	10%	-6%	?
CCOc1ccc(C(=O)OC2CCN(C)CC2)cc1	1%	-1%[11.4 µM]	4µM*	i	3%
c1ccc(CNc2nc(N3CCN(Cc4ccccc4)CC3)nc3ccccc23)cc1	9%	-5%	4µM*	-33%	-28%
C[C@@H]1CN([C@H](C)CO)C(=O)CCCn2cc(nn2)CO[C@H]1CN(C)C(=O)OCc1ccccc1	-1%	.	-10%	-28%	-1%
CNc1nc(N)c(C(=O)C23CC4CC(CC(C4)C2)C3)s1	6%	?	5.6µM*	i	-27%
Cn1c(SCC(=O)Nc2ccc(Cl)cc2F)nnc1-c1ccco1	10%	-12%	7%	i	-2%
CNC(=S)N=Nc1c(O)[nH]c2ccccc12	2%	-21%	-3%	i	11µM*
CC(=O)C[C@H](O)CC(=O)[C@@H]1OC(=O)[C@H](C)C/C=C\Cc2ccccc21	-4%	-14%	5%	-13%	3%
SMILES	GLP1R ag	RGS4 inhibitor	GLP1R inv ag	PTHR1 ag	HEK293 tox
CNCCC1Sc2ccccc2Oc2ccccc21 (stereo not given)	13%	-12%	10µM*	i	3%
Cc1ccc(Cn2cc(CCC(=O)NC3CCC(C)CC3)c3ccccc32)cc1 (stereo not given)	.	0%	?	i	-4%
O=C(Nc1ccc(F)cc1)c1ccc(S(=O)(=O)N2CCCC2)cc1	15%	-19%	3%	-40%	-3%
CCCn1c(=O)sc2cc(NC(=O)c3ccc(OC)c(Br)c3)ccc21	1%	-3%	10µM*	-40%	-31%
Cc1cccc(NC2=NC(C)(C)N=C(N)N2)c1	-1%	17%	?	i	-7%
CC[C@]12c3[nH]c4cc(-c5ccco5)ccc4c3CCN1C(=O)[C@@H](CC(=O)NCCC1=CCCCC1)C[C@@H]2C(=O)N1CCN(C(=O)c2ccco2)CC1	1%	?	7.9µM*	5%	-22%
CC(C)(C)c1csc(NC(=O)c2ccc(Cl)s2)n1	-2%	1%	2.8µM*	-24%	-4%
COc1ccccc1NC(=O)C1(c2ccccc2)CCCC1	15%	12%	4µM*	-9%	-4%
CC[C@H]1OC(=O)[C@H](C)[C@@H](O[C@H]2C[C@@](C)(OC)[C@@H](O)[C@H](C)O2)[C@H](C)[C@@H](O[C@@H]2O[C@H](C)C[C@H](N(C)C)[C@H]2O)[C@](C)(O)C[C@H](C)C(=NOCOCCOC)[C@H](C)[C@@H](O)[C@]1(C)O	5%	.	.	.	.
O=C(Nc1ccc2ccccc2c1)c1onc2c1CCCC2	-1%	-18%	8.9µM*	-37%[57.5 µM]	-5%
Cc1ccc(NC(=O)CN2C(=O)NC(C)(CC(C)C)C2=O)cc1F (stereo not given)	6%	-29%	?	i	1%
Cc1csc(NC(=O)c2c(-c3c(F)cccc3Cl)noc2C)n1	-8%	17%	?	-33%	-2%
CCCCCn1c(=O)[nH]c2cc(C(=O)NCCN3C(C)CCCC3C)ccc2c1=O (stereo not given)	6%	-10%	1.8µM*	-5%	-4%
CCOC(=O)C1CCN(C(=O)Cn2nc(CC)n3c(cc4sccc43)c2=O)CC1	.	6%	?	-52%	-6%
COc1ccc(Br)cc1CNC(=O)CCc1cn(Cc2ccc(C)cc2)c2ccccc12	.	-7%	-17%	-6%	-3%
CCc1ccc(N2CCn3c2nc2c3c(=O)n(CCc3ccccc3)c(=O)n2C)cc1	.	23%	-8%	50µM*	6%
CC1(C(=O)Nc2cnc3ccccc3c2)CCN1Cc1ccc(-c2ccccc2)o1 (stereo not given)	3%	.	?	i	-18%
COc1ccc2[nH]c3c4c(ccc3c2c1)C(=O)C=CC4=O	11%	-110%	?	-8%	7.9µM*
CCC(C)NC(=O)c1cccc(NC(=O)c2nsc3ccccc23)c1 (stereo not given)	.	-11%	4%	i	-15%
CC(C)[C@H](NC(=O)[C@@H]1CSC2c3ccccc3C(=O)N21)C(=O)NC1CCCCC1 (stereo not given in full)	-2%	-8%	?	i	2%
O=C(OCC(=O)N(Cc1ccccc1)Cc1ccccc1)c1ccccc1O	11%	-9%	?	-36%	0%
Cc1ccc(NC(=O)N2CCN(c3ccc(Cl)c(Cl)c3)CC2)cc1	.	-2%	?	-90%	-8%
Cc1ccc(-n2c(=O)[nH]c3sc4c(c3c2=O)CCNC4)cc1C	.	2%	7%	i	3%

Assay outcomes deposited in PubChem BioAssay by National Center for Advancing Translational Sciences (NCATS).
